Data reported in PubChem BioAssay.
Activity calls are given as the source filed them. Unless noted, no rule for the calls is given here.

Legend:
[1] = compounds binding Alexa647 anti-His antibody – biochemical, small-molecule microarray, 635 nm fluorescence, artefact control for SMM control protein annotation, primary screen (AID 1128); details: higher = more signal;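 also: score merges feature fluorescence with signal-to-noise for each printed compound spot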
[2] = test system: Human papillomavirus type 1a E7 protein (residues 1-88); assay: HPV1a E7 small-molecule binders, primary screen, biochemical, small-molecule microarray, residues 1-88, 635 nm (AID 1129); details: small-molecule microarray binding, fluorescence 635 nm; higher = more signal
[3] = molecular target: Focal adhesion kinase 1 (Homo sapiens) (UniProt Q05397); assay: PTK2 protein binding on printed compound slides – biochemical, small-molecule microarray, 635/667 nm fluorescence, BSA, DTT, primary screen (AID 1130); details: 635 nm fluorescence, higher = more signal;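 also: composite of spot emission at 667 nm and signal to noise over triplicate slides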
[4] = test system: Fibrinogen (Alexa647-labelled); assay: Alexa647-fibrinogen binding to printed small molecules – biochemical, small-molecule microarray, 635/667 nm fluorescence, artefact control for SMM control-protein annotation, profiling panel (AID 1131); details: fibrinogen-A647 binding fluorescence, higher = more signal;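 also: z-score merges 667 nm fluorescence with per-spot signal-to-noise over triplicate slides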
[5] = molecular target: Follistatin (Homo sapiens) (UniProt P19883); assay: FST protein binding to printed compounds – biochemical, small-molecule microarray, 635/667 nm fluorescence, primary screen (AID 1132); details: 635 nm fluorescence, higher = more signal
[6] = molecular target: Fibroblast growth factor 2 (Homo sapiens) (UniProt P09038); assay: basic fibroblast growth factor binding to printed compounds – biochemical, small-molecule microarray, 635/667 nm fluorescence, primary screen (AID 1133); details: FGF2, fluorescence 635/667, higher = more signal
[7] = JC-1 mitochondrial potential readout, lung cancer cells – cell-based, A549, JC-1 fluorescence, basal, 24 h, 100 nL, profiling panel (AID 1138); details: higher = more signal;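 also: A549 lung adenocarcinoma cells under basal conditions with no added stimulus; test concentration not given here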
[8] = test system: Lefty1; assay: Lefty1 protein binding to printed compounds – biochemical, small-molecule microarray, 635/667 nm fluorescence, primary screen (AID 1139); details: fluorescence 635/667, higher = more signal
[9] = test system: wheat germ agglutinin (Triticum aestivum), Alexa647-labelled; assay: Alexa647-WGA lectin binding to printed small molecules – biochemical, small-molecule microarray, 635/667 nm fluorescence, artefact control for SMM control-protein annotation, profiling panel (AID 1140); details: WGA-A647 binding, 635 nm fluorescence, higher = more signal;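 also: score merges 667 nm feature emission with signal to noise over triplicate slides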
[10] = molecular target: Luciferin 4-monooxygenase (Photinus pyralis) (UniProt P08659); assay: inhibition of purified Photinus pyralis luciferase – biochemical, luminescence, purified enzyme, 2006 set, primary screen (AID 1141); details: purified firefly luciferase, SteadyGlo luminescence, 30 min; higher = more signal, called active from +8 up or from −8 down;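 also: cell-free assay with purified firefly luciferase at 100 ng per well in PBS; test concentration not given here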
[11] = test system: Wnt5a (protein binding on small-molecule microarray); assay: small molecules binding Wnt5a protein – biophysical, small-molecule microarray, 635/667 nm fluorescence, primary screen (AID 1142); details: 635 nm fluorescence, higher = more signal;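 also: fluorescence read at 667 nm with signal to noise per printed feature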
[12] = ATP-based viability of Huh7 replicon cells – cell-based, CellTiter-Glo luminescence, basal, 48 h, cytotoxicity control for HCV replication inhibitor project, primary screen (AID 1143); details: higher = more signal, called active from +8 up or from −8 down;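 also: Huh7 hepatoma cells carrying a hepatitis C replication reporter with no stimulus; test concentration not given here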
[13] = Pseudomonas biofilm growth suppression – PAO1 strain, BacTiter-Glo luminescence, LB-PBS, primary screen (AID 1144); details: P. aeruginosa PAO1 biofilm, 12 h, higher = more signal
[14] = basal CRE-LacZ reporter activity in PC12 – cell-based, unstimulated, primary screen (AID 1145); details: no forskolin, luminescence, 4.5 h, higher = more signal, called active from +8 up or from −8 down
[15] = forskolin-driven CRE-LacZ activity in PC12 – cell-based, CRE-LacZ reporter, forskolin-stimulated, primary screen (AID 1146); details: luminescence, 4.5 h, higher = more signal, called active from +8 up or from −8 down;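 also: PC12 cells with 6xCRE LacZ reporter stimulated by forskolin 10 µM; beta-galactosidase reporter signal reflecting CREB driven transcription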
[16] = molecular target: Streptavidin (Streptomyces avidinii) (UniProt P22629); assay: compounds binding control protein streptavidin – biophysical, small-molecule microarray, 635/667 nm fluorescence, artefact control for SMM compound annotation, primary screen (AID 1147); details: higher = more signal;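 also: signal reflects streptavidin binding to arrayed compounds as a control protein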
[17] = probe aInhba binding on compound microarray – biochemical, small-molecule microarray, 635/667 nm fluorescence, primary screen (AID 1148); details: higher = more signal;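 also: score merges 667nm spot fluorescence with signal-to-noise for antibody binding to printed compounds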
[18] = molecular target: Torsin-1A (Homo sapiens) (UniProt O14656); assay: TOR1A wild-type binding on microarray – cell lysate, small-molecule microarray, lysate, 635/667 nm, primary screen (AID 1149); details: COS7 hTOR1A-WT lysate, 635 nm fluorescence, higher = more signal
[19] = molecular target: Torsin-1A (Homo sapiens) (UniProt O14656); assay: torsin A mutant lysate binding on microarrays – cell lysate, small-molecule microarray, COS7 lysate, 635/667 nm fluorescence, primary screen (AID 1150); details: COS7 hTOR1A mutant lysate, 635 nm fluorescence, higher = more signal;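 also: score pools 667 nm emission and signal to noise measuring lysate protein binding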
[20] = test system: Sonic hedgehog protein (Shh); assay: Sonic hedgehog microarray binding compounds – biochemical, small-molecule microarray, 635/667 nm fluorescence, primary screen (AID 1151); details: 635 nm fluorescence, higher = more signal;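 also: Shh protein binding to compounds spotted on small-molecule microarray slides; score combines spot fluorescence intensity with signal-to-noise across triplicate slides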

Sequence of Torsin-1A (Homo sapiens) (O14656 whole entry, looked up): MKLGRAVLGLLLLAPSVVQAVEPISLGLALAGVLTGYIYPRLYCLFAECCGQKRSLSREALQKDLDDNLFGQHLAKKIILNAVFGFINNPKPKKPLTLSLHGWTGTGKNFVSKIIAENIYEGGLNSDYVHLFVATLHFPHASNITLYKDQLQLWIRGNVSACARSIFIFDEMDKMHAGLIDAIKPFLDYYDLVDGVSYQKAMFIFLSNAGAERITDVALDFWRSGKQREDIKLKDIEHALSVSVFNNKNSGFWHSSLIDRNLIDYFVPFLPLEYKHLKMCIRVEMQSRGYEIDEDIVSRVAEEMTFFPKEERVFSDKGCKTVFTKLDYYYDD
Sequence of Streptavidin (Streptomyces avidinii) (P22629 whole entry, looked up): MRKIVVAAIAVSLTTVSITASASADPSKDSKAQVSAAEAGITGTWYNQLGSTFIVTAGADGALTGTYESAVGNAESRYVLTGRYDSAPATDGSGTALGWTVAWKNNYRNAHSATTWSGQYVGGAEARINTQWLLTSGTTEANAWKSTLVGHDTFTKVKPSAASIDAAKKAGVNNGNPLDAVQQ
Sequence of Fibroblast growth factor 2 (Homo sapiens) (P09038 whole entry, looked up): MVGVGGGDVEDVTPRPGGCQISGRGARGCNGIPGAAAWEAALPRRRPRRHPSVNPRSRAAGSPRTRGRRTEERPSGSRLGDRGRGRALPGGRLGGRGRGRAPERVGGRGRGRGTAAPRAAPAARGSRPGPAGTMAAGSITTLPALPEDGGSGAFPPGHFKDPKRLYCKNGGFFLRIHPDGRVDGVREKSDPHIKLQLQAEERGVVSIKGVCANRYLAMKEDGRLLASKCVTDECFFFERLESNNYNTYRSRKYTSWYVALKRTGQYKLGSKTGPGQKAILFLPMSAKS
Sequence of Focal adhesion kinase 1 (Homo sapiens) (Q05397 whole entry, looked up): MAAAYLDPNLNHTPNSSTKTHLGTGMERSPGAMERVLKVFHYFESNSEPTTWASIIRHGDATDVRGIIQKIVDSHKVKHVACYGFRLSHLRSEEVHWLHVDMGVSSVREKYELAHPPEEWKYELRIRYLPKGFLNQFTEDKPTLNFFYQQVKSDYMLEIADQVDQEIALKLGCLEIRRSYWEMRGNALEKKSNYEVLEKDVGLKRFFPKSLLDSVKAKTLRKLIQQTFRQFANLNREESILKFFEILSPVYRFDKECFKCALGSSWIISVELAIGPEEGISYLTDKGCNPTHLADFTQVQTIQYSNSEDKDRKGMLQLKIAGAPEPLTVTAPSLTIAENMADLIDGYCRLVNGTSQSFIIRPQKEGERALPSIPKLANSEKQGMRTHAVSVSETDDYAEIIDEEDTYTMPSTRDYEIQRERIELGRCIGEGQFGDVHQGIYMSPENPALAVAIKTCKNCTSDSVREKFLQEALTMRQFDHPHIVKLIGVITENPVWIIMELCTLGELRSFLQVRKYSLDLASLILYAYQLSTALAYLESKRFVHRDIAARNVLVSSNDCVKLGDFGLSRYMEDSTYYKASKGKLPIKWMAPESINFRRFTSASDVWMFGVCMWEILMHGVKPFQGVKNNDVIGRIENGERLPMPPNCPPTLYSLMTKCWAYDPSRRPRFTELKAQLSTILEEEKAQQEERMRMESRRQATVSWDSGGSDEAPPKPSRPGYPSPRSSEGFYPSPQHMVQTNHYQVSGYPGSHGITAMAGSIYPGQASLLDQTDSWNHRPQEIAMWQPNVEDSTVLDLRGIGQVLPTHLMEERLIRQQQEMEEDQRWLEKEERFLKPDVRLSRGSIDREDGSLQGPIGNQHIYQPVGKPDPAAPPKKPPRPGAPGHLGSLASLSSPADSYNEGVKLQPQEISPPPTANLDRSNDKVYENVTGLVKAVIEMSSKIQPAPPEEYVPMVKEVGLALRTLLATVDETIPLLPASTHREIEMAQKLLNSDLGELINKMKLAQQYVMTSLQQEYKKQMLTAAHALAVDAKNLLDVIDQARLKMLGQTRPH
Sequence of Follistatin (Homo sapiens) (P19883 whole entry, looked up): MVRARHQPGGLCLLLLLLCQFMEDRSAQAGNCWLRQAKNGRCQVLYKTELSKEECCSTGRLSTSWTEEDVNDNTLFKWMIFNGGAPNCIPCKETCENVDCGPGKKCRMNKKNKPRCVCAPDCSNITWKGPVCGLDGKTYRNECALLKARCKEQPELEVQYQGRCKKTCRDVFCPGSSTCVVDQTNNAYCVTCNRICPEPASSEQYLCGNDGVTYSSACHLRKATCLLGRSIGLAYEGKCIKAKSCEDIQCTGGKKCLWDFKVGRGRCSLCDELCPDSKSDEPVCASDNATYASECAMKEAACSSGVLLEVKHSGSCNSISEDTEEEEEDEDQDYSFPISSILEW
Sequence of Luciferin 4-monooxygenase (Photinus pyralis) (P08659 whole entry, looked up): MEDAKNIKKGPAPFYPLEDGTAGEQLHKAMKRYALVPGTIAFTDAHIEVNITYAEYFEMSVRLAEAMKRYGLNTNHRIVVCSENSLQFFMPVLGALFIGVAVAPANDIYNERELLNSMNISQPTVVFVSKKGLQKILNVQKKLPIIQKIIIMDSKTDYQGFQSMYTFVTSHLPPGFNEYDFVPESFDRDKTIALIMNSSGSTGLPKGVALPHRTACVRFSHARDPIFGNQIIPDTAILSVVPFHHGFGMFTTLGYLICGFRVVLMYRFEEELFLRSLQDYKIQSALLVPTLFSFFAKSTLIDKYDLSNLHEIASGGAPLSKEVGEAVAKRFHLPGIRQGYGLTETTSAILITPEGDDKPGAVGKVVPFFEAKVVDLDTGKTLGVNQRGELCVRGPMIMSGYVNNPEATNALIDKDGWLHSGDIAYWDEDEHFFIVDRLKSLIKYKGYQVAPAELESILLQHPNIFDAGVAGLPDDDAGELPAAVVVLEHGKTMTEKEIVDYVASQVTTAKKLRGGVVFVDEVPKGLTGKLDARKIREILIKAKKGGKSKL

SMILES	composite z-score [1]	composite z-score [2]	composite z-score [3]	composite z-score [4]	composite z-score [5]	composite z-score [6]	z-score [7]	composite z-score [8]	composite z-score [9]	z-score [10]	composite z-score [11]	z-score [12]	z-score [13]	z-score [14]	z-score [15]	composite z-score [16]	composite z-score [17]	composite z-score [18]	composite z-score [19]	composite z-score [20]
O=C1C2C=CC(C(O)c3ccc(Br)cc3)N(Nc3ccccc3F)C2C(=O)N1c1ccccc1 (stereo not given)	2.57	0.992	-0.312	0.967	0.0288	-0.265	0.147	-0.107	0.672	1.71 (inactive)	-0.0758	-2.94 (inactive)	-1.76 (inactive)	-1.02 (inactive)	-0.0733 (inactive)	0.738	-0.204	-0.423	-0.0946	-0.481
COc1ccc([Si](C)(C)[C@H]2[C@H](CC(=O)N(CCO)Cc3ccccc3)O[C@@]3(C(=O)N(Cc4cccc(N5CCOC5=O)c4)c4ccccc43)[C@@H]2C)cc1	1.65	0.922	0.647	0.206	1.06	0.494	-0.791	0.857	0.321	0.271 (inactive)	-0.031	-4.86 (inactive)	-0.388 (inactive)	1.27 (inactive)	-0.863 (inactive)	0.0212	-0.0523	0.898	0.931	1.22
Cc1ccc(S[C@]2(C(=O)NCC(F)(F)F)CC(=O)N(Cc3ccccc3)[C@@H]2c2ccc(CO)cc2I)cc1	0.905	0.676	-0.315	0.0957	-0.0488	-0.177	0.16	-0.779	0.626	0.424 (inactive)	0.0543	-1.22 (inactive)	0.479 (inactive)	-0.581 (inactive)	1.83 (inactive)	-0.119	0.0228	-0.565	-0.49	0.237
O=C1O[C@@H](c2ccccc2)[C@@H](c2ccccc2)N2[C@@H](c3ccccc3OCCO)[C@]3(C(=O)Nc4ccc(C#CCCO)cc43)[C@@H](C(=O)N3CCCCCCC3)[C@H]12	3.38	1.3	4.83	0.958	1.55	1.14	0.163	1.87	1.74	0.205 (inactive)	2.37	-3.74 (inactive)	-0.163 (inactive)	0.245 (inactive)	0.337 (inactive)	4.08	2.42	3.06	2.96	1.78
C=C(COC)C(=O)CC[C@@H](OC(=O)c1cccnc1)c1ccc(OCCO)cc1	0.282	0.659	-0.157	0.108	1.4	1.78	0.822	1.21	0.237	-3.79 (inactive)	1.71	-7.08 (inactive)	0.403 (inactive)	5.67 (inactive)	0.0067 (inactive)	-0.23	0.0471	0.889	0.321	1.54
